system: Plasmodium falciparum; test: GSK_TCMDC: Inhibition of Plasmodium falciparum 3D7 in whole red blood cells, using parasite LDH activity as an index of growth. Test compounds present at 2uM; format: functional

Structure (SMILES) | Inhibition
COc1cc(NCCCNCc2cn(Cc3cc(Br)cc(Br)c3)c3ccccc23)nc2ccccc12 | 100%
Cc1cc(C)cc(CC(=O)N2CCC(n3c(C)nc4ccc(C)cc43)CC2)c1 | 100%
CC(C)CNCc1ccc(OCc2cccc(COc3ccc(CNCC(C)C)cc3I)c2)c(I)c1.Cl | 98%
CC(C)(C)C(=O)Oc1ccc(CC2NCCc3cc(OC(=O)C(C)(C)C)c(OC(=O)C(C)(C)C)cc32)cc1OC(=O)C(C)(C)C (centres undefined) | 97%

system: Plasmodium falciparum; test: GSK_TCMDC: Inhibition of Plasmodium falciparum Dd2 in whole red blood cells, using parasite LDH activity as an index of growth. Test compounds present at 2uM; format: functional

Structure (SMILES) | Inhibition
CS(=O)(=O)c1ccc2[nH]c(-c3cc(-c4ccc(OCCN5CCOCC5)cc4)cnc3N)nc2c1.O=C(O)C(F)(F)F | 99%
C=CCn1c(=N)c(C(=O)NCc2ccc(F)cc2)cc2c(=O)n3cccc(C)c3nc21 | 11%
CN1CCN(C(=O)CN2CCC3(CCC2=O)NC(=O)c2ccccc2O3)CC1 (centres undefined) | 98%
CCNc1cc(C(=O)N[C@@H](Cc2ccccc2)[C@H](O)CNC2CCC(C(C)(C)C)CC2)cc(N2CCCC2=O)c1 (some centres undefined) | 98%
COc1ccc2c(NN=CC=Cc3ccccc3)ccnc2c1 | 100%
O=[N+]([O-])c1ccc(/C=N/O)nc1 | 98%
Cc1cccc2nc(-c3cccc(-c4cccc(CNC(C)C)c4)c3)[nH]c12.O=C(O)C(F)(F)F | 98%
CCc1cc(Br)c(CNCCCNc2cc(=O)c3ccccc3[nH]2)s1.Cl | 45%
N#CC(CC(=O)c1ccc(Cl)cc1)c1cccc(F)c1 (centres undefined) | 4%
COc1cc(Br)c(NC(=O)Nc2ccc(C(F)(F)F)c(O[C@@H]3CCN(C)C3)c2)cc1OC.Cl | 27%
CC(C)C[C@@H](C(=O)N[C@@H](CCCCNC(=O)OCc1ccccc1)C(=O)Nc1nccs1)[C@H](C)N(O)C=O | 98%
O=C(N[C@@H](CC1CCCCC1)C(=O)NCCN1CCCCC1)c1ccc(O)c(-c2ccc(Cl)c(Cl)c2)c1 | 99%
N=C(N)NN=CC(=O)Nc1ccc(Br)cc1.O=S(=O)(O)O | 1%
Cc1ccc2[nH]c3c(NCCCN(C)C)ncnc3c2c1 | 0%
CC(C)(C)c1ccc(S(=O)(=O)Nc2cc(Cl)ccc2Cn2ccc(N3CCNCC3)nc2=O)cc1.O=C(O)C(F)(F)F | 74%
CC1CCN(Cc2ccc(NC(=O)c3cc4ccc5cccnc5c4[nH]3)cc2)CC1 | 93%
Cc1cc(Nc2ccc(O)cc2)nc2cccc(O)c12 | 28%
CCCNc1ccc2nccc(CCN3CCC(NCc4ccc5c(n4)NC(=O)CS5)CC3)c2n1 | 0%
O=C(NC1CCCC1)c1ccc(N2CCC(NCc3cc4cc(Cl)ccc4[nH]3)CC2)cc1 | 0%
CC1CN(Cc2cccc(-c3ccc(-c4nc5ccccc5[nH]4)cc3)c2)CC(C)O1.O=C(O)C(F)(F)F (centres undefined) | 88%

Structure (SMILES) | Inhibition
Cc1ccc(NC(=O)Nc2ccc(Cl)c(C(F)(F)F)c2)cc1-c1ccc(C(=O)Nc2ccncc2)cc1 | 99%
Oc1c(C(Nc2nc3ccccc3s2)c2ccccc2)ccc2cccnc12 (centres undefined) | 83%
N#Cc1cccc(NC(=O)Nc2ccc(-c3ccc(-c4nc5cc(C(F)(F)F)ccc5[nH]4)cc3)cc2)c1 | 100%
O=C(/C=C/c1ccc(C(F)(F)F)cc1)N1CCc2cc3nccc(N4CCN5CCC[C@H]5C4)c3cc21 | 21%
COc1ccc(-c2cc(NCc3ccc(-n4ccnc4)cc3)nc(Nc3ccccc3)n2)cc1 | 79%
O=C(CN1CCC2(CCC1=O)CC(=O)c1ccccc1O2)NCCN1CCOCC1 (centres undefined) | 0%
COc1ccc(NC(=O)[C@H](Cc2ccccc2)Nc2cc(C)nc(NCCN3CCCC3)n2)cc1.O=C(O)C(F)(F)F | 3%
COc1ccccc1NS(=O)(=O)c1cc(C(=O)Nc2ccc(N3CCOCC3)c(S(=O)(=O)Nc3ccccc3Cl)c2)ccc1Cl | 25%
Cc1ccc(NC(=O)C2CCC2)cc1-c1ccc(C(=O)NCC2CC2)cc1 | 3%
CSc1cccc(Nc2nc3ccc(S(=O)(=O)NC(C)C(C)C)cc3n2[C@H](C)C(C)(C)C)c1 (some centres undefined) | 98%
COc1ccc(CNC2CCN(C)CC2)cc1-c1ccc(S(=O)(=O)NC2CCC2)c(F)c1.O=C(O)C(F)(F)F | 97%
O=S(=O)(Nc1cccc(CCN2CCCCC2CCN2CCCC2)c1)c1ccc(-c2ccccc2)cc1 (centres undefined) | 5%
CS(=O)(=O)c1cccc(-c2ccc3oc(C(N)=O)c(NC(=O)c4cccs4)c3c2)c1 | 77%
CC(C)C[C@H](NC(=O)[C@H](Cc1ccccc1)NC(=O)CCN1C(=O)COc2ccc(C(=O)O)cc21)C(=O)NC(CC1CCCCC1)C(O)CC(=O)NCCCn1ccnc1.Cl.O (some centres undefined) | 0%
CS(=O)(=O)CCNCc1nc(-c2ccc3c(Nc4ccc(Oc5ccccn5)cc4)ccnc3c2)cs1 | 89%
Cc1cccc2nc(-c3ccc(-c4cccc(NC(=O)CCc5c[nH]cn5)c4)cc3)[nH]c12 | 14%
COc1cc(NCCCNCc2cn(Cc3cc(Br)cc(Br)c3)c3ccccc23)nc2ccccc12 | 85%
Cc1cc(C)cc(CC(=O)N2CCC(n3c(C)nc4ccc(C)cc43)CC2)c1 | 100%
CC(C)CNCc1ccc(OCc2cccc(COc3ccc(CNCC(C)C)cc3I)c2)c(I)c1.Cl | 84%
CC(C)(C)C(=O)Oc1ccc(CC2NCCc3cc(OC(=O)C(C)(C)C)c(OC(=O)C(C)(C)C)cc32)cc1OC(=O)C(C)(C)C (centres undefined) | 96%

From ChEMBL document CHEMBL1157539, “Thousands of chemical starting points for antimalarial lead identification” (Nature, 2010)
